Laboratory results: PubChem BioAssay AID504357 (The Scripps Research Institute Molecular Screening Center, 2011)
In all, about 340,000 compounds went through this assay and about 700 (0.21%) were called active. What follows is part of a selection rich in actives, with near analogues and random picks from the rest. A number with no mark means an inactive call. Cut-off read from the data, not from the text of the source: active = inhibition above about 22% (passing the limit was not always enough); inactive = the rest.

Biological target: Mu-type opioid receptor (Homo sapiens) + Delta-type opioid receptor (Homo sapiens) (UniProt P35372+P41143)
Experiment: OPRM1-OPRD1 heterodimer inverse agonism – cell-based, luminescence, primary screen (AID 504357);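 note: 0% = cells with DMSO and 100% = wells without cells with DMSO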
Settings: cell-based MOR-DOR heterodimer luminescence, at 9.3 µM, stronger effect = higher value

Mu-type opioid receptor (Homo sapiens) + Delta-type opioid receptor (Homo sapiens), sequence (P35372 whole entry, looked up): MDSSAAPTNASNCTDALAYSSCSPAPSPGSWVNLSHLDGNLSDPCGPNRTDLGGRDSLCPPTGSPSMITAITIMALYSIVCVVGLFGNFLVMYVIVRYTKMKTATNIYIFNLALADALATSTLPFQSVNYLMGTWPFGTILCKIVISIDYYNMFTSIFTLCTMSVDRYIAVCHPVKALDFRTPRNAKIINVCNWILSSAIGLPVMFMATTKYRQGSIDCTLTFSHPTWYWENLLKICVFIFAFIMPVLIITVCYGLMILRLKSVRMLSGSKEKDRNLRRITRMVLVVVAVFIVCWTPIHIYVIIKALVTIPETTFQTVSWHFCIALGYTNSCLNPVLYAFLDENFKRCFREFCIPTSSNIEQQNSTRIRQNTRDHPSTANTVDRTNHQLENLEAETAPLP
Mu-type opioid receptor (Homo sapiens) + Delta-type opioid receptor (Homo sapiens), sequence (P41143 whole entry, looked up): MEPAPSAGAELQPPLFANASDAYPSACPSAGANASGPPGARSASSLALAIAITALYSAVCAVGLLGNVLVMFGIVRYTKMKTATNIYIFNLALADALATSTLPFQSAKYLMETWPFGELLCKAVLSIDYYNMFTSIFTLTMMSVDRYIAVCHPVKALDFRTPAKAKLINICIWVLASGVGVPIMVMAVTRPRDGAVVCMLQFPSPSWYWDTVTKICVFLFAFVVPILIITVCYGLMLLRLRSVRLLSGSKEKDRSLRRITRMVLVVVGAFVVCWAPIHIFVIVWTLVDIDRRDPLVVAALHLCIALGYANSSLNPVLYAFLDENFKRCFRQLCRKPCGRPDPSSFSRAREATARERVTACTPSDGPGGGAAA

| SMILES | inhibition |
| --- | --- |
| CC(C)OC(=O)CN1CCN(c2ccc(Cl)cc2)CC1 | -2.26% |
| O=C(NCCSc1ncc(-c2ccccc2)[nH]1)c1ccco1 | 13.1% |
| COc1cc2sc(C)nc2cc1C | -8.04% |
| CSCCC(NC(=O)COc1ccccc1)C(=O)OCCOc1ccc(Br)cc1 (configuration not stated) | -28.3% |
| O=C(c1cc2ccccc2s1)N1CCN(c2ccccn2)CC1 | 5.35% |
| Cc1cccc(NC(=O)NC2(C)CCS(=O)(=O)C2)c1 (configuration not stated) | -1.39% |
| CCOC(=O)c1c(-n2cnnn2)sc(C)c1C | 18.6% |
| COc1cccc(-c2ccc(C#N)c(SCC(=O)NCCc3ccc(Cl)cc3)n2)c1 | -45.6% |
| Cc1cccc(-n2c(SCC(N)=O)nc3c(c2=O)C2(CCCCC2)Cc2ccccc2-3)c1 | -5.65% |
| CCOc1cc(NS(=O)(=O)c2ccc(OC)cc2)c(OCC)cc1NC(C)=O | -4.39% |
| Cc1cc(O)c(C2(O)C(=O)Nc3ccccc32)cc1C (configuration not stated) | 10.4% |
| COCC(C)OC(=O)c1c(N)n(CCCN2CCOCC2)c2nc3ccccc3nc12 (configuration not stated) | 10.3% |
| Cc1ccc(-n2nc(-c3ccco3)cc2C(=O)NCc2cccnc2)cc1 | 10.7% |
| Cc1ccccc1NC(=O)c1cc(S(=O)(=O)N2CCOCC2)cs1 | 4.89% |
| NS(=O)(=O)c1ccc(N=Nc2c(O)[nH]c3ccc(Br)cc23)cc1 | 16.9% |
| CCCNC(=O)N1CCN(C(=O)NCCC)CC1 | -0.22% |
| O=C(CN1C(=O)C2C3C=CC(C3)C2C1=O)NCC1COc2ccccc2O1 (configuration not stated) | -16.6% |
| O=C1CCC(=O)N(O)CCCCCNC(=O)CCC(=O)N(O)CCCCCNC(=O)CCC(=O)N(O)CCCCCN1 | 8.42% |
| O=C(Nc1cccc(Br)c1)C1CC(=O)N(C2CCCC2)C1 (configuration not stated) | -5.3% |

| SMILES | inhibition |
| --- | --- |
| O=C(NCCN1CCOCC1)/C(=C/c1ccc(F)cc1)NC(=O)c1ccccc1 | 18.7% |
| CCc1cccc(C)c1NS(=O)(=O)c1cc(Br)cnc1N | -50.1% |
| O=C(COc1ccccc1)Nc1ccc(F)cc1 | 7.72% |
| C=CCn1c(C(C)NC(=O)CC)nc2ccccc21 (configuration not stated) | 18% |
| CN(CC(=O)Nc1cccc2c1CCCC2)S(=O)(=O)c1ccc(Cl)cc1 | -0.65% |
| COc1cc(/C=C/C(=O)N2CCc3ccccc3C2)cc(OC)c1OC | 15.2% |
| O/N=C(\c1ccc2c(c1)OCCO2)C1CCCCC1 | 10.1% |
| CN(C)c1cc(N)c2ccccc2n1 (tested in a mixture with another compound) | 9.35% |
| Cc1ccc(NC(=S)Nc2ccc(F)cc2)cc1 | 9.82% |
| COC(=O)[C@H]1Cc2cnoc2C[C@]1(C)C(=O)O | 8.29% |
| Cc1ccc(NC(=O)CN2CCCCC2)c2c1CC(C)(C)O2 | -2.22% |
| COc1cc(C(=O)OC(C)C(=O)NCC2CCCCC2)cc(NC(=O)c2ccco2)c1OC (configuration not stated) | -157% |
| O=C1c2ccccc2C(=O)N1c1ccccc1S(=O)C(F)(F)F (configuration not stated) | 1.53% |
| COc1ccc(NC(=O)CCn2ccnc2)c(OC)c1 | 9.95% |
| O=C(CCc1[nH]c2ccccc2c1Sc1ccccc1)N(CCO)CCO | 8.56% |
| CCNC(=S)NNC(=O)Cc1ccccc1 | 2.92% |
| C=CCN1C(=O)C(O)(CC(=O)c2ccccn2)c2ccccc21 (configuration not stated) | 15.1% |
| Cc1cc(Cl)c2oc(C(=O)N(C)C(C)c3ccccn3)c(C)c2c1 (configuration not stated) | -14% |
| CCN1C[C@@H]2[C@@H]3C(=O)N(Cc4ccccc4)C(=O)[C@@H]3[C@](C)(C1=O)N2C(=O)c1ccc(C(C)(C)C)cc1 | 0.58% |

| SMILES | inhibition |
| --- | --- |
| CCn1cc(/C=C2/SC(=S)NC2=O)c(C)n1 | 9.33% |
| COc1ccc(NC(=O)CSc2nnc(Cc3ccccc3)c(=O)n2N)cc1 | 4.15% |
| Cc1cccc(N(C)C(=O)c2cc(S(=O)(=O)N3CCCCC3)c[nH]2)c1 | -2.65% |
| O=C(CN1CCCSc2ccccc21)N1CCN(S(=O)(=O)c2cccc(F)c2)CC1 | 9.06% |
| Cc1ccc(Oc2cc(NC(=O)CCCn3nc(C)c([N+](=O)[O-])c3C)cc([N+](=O)[O-])c2)cc1 | -12.5% |
| CC(=O)c1ccc(NC(=O)CCc2nnc3ccc(NCc4ccco4)nn23)cc1 | 18.1% |
| O=C(/C=C/c1ccc(Cl)cc1)NCCCn1ccnc1 | 1.46% |
| CCCCCC(=O)NC(=S)NNC(=O)c1ccc([N+](=O)[O-])cc1 | -3.86% |
| CC(C)CCSc1ncnc2c1oc1nc3c(cc12)COC(C)(C)C3 | 5.61% |
| CCn1cc(CCC(=O)NCc2ccc(F)cc2)c2ccccc21 | -13.5% |
| CC(C)(C)SCCSC1=CC(=O)CC(c2ccccc2)C1 (configuration not stated) | -50% |
| CSCCC(NC(=O)COc1ccccc1)C(=O)OCC(=O)c1cc2ccccc2o1 (configuration not stated) | 68.4% (active) |
| CCCOC(=O)Cc1c(O)c2ccccc2[nH]c1=O | 15.1% |
| N#C/C(=C/c1ccc(Cl)cc1)NC(=O)c1ccccc1 | -2.56% |
| CCOc1ccc(NC(=O)CN(C)CC(=O)NC(C)c2ccccc2)cc1OCC (configuration not stated) | 1.67% |
| Cc1cc(C)cc(NC(=O)C2CCCN2S(=O)(=O)c2cccc3cccnc23)c1 (configuration not stated) | 7.78% |
| Cc1nc2cc(NC(=O)CSc3nc4c(C)cccc4cc3C#N)ccc2s1 | 12.7% |
| CC(NC(=O)c1ccccc1)C(=O)Nc1ccccc1 (configuration not stated) | 19.2% |
| CC1CN(S(=O)(=O)c2ccc(C(=O)NN3CCN(C)CC3)cc2)CC(C)O1 (configuration not stated) | -5.71% |
